# Measured values from PubChem BioAssay (EPA / NIEHS).
# Active and inactive are the calls of the source. How the source made its calls: active means hit-call score of the fitted dose curve at least 0.9, where 1 is the maximum; inactive means score below 0.9.
# What was measured:
# [1] = read-out: Transforming growth factor beta 1 (TGFb1), TGFB1 (gene 7040); experiment: BSK_KF3CT_TGFb1: BioMAP Diversity Plus: KF3CT Assay for Transforming growth factor beta 1 (TGFb1) Biomarker Activity (AID 2283072); details: primary human keratinocytes with fibroblasts; actives raise or lower the signal
# In short: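 ELISA quantifies TGF-b1 at 24 h post-dose in a primary human skin co-culture of keratinocytes and fibroblasts, with gain or loss judged against DMSO. Parallel SRB total-protein staining flags overt cytotoxicity.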
# [2] = read-out: C-C motif chemokine 2 (Homo sapiens) (UniProt P13500); experiment: BSK_KF3CT_MCP1: BioMAP Diversity Plus: KF3CT Assay for Monocyte Chemoattractant Protein 1 (MCP1/CCL2) Biomarker Activity (AID 2283073); details: primary human keratinocytes with fibroblasts; actives raise or lower the signal
# In short: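 KF3CT skin co-culture (keratinocytes/foreskin fibroblasts), 24 h post-dose; MCP-1 by ELISA; gain/loss of signal fit bidirectionally vs DMSO baseline.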
# [3] = read-out: Matrix Metallopeptidase 9 (MMP9), MMP9 (gene 4318); experiment: BSK_KF3CT_MMP9: BioMAP Diversity Plus: KF3CT Assay for Matrix Metallopeptidase 9 (MMP9) Biomarker Activity (AID 2283074); details: primary human keratinocytes with fibroblasts; actives raise or lower the signal
# In short: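 MMP-9 quantified by ELISA after 24 h chemical treatment of primary human skin keratinocyte/fibroblast co-cultures; gain or loss fitted against DMSO, with parallel SRB staining (0.1% SRB, 560 nm) for overt cytotoxicity.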
# [4] = read-out: urokinase plasminogen activator (uPA), PLAU (gene 5328); experiment: BSK_KF3CT_uPA: BioMAP Diversity Plus: KF3CT Assay for urokinase plasminogen activator (uPA) Biomarker Activity (AID 2283075); details: primary human keratinocytes with fibroblasts; actives raise or lower the signal
# In short: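 ELISA read-out of uPA 24 h after dosing human skin keratinocytes co-cultured with foreskin fibroblasts. Signal change fitted both ways relative to DMSO; sulforhodamine B on parallel cultures marks overt cytotoxicity.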
# CD40, CD40 (gene 958) [5] = experiment: BSK_LPS_CD40: BioMAP Diversity Plus: LPS Assay for CD40 Biomarker Activity (AID 2283076); details: primary human HUVEC with PBMC; actives raise or lower the signal
# In short: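 ELISA readout of CD40 in HUVEC/PBMC co-culture (BSK_LPS system), 24 h post-dosing; bidirectional curve fit, DMSO baseline; parallel SRB total-protein staining for cytotoxicity.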
# [6] = read-out: E-selectin (Homo sapiens) (UniProt P16581); experiment: BSK_LPS_Eselectin: BioMAP Diversity Plus: LPS Assay for Eselectin Biomarker Activity (AID 2283077); details: primary human HUVEC with PBMC; actives raise or lower the signal
# In short: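 ELISA readout of E-selectin, 24 h post-dose, HUVEC + PBMC co-culture (LPS system). Gain or loss of signal vs DMSO baseline, bidirectional fit.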
# [7] = read-out: Interleukin-8 (IL8), CXCL8 (gene 3576); experiment: BSK_LPS_IL8: BioMAP Diversity Plus: LPS Assay for Interleukin-8 (IL8) Biomarker Activity (AID 2283078); details: primary human HUVEC with PBMC; actives raise or lower the signal
# In short: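 HUVEC + PBMC co-culture, LPS-activated; test chemicals dosed, IL-8 read by ELISA at 24 h. Bidirectional curve fit vs DMSO baseline (gain or loss of signal).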
# [8] = BSK_LPS_SRB: Viability Assessment in the BioMAP Diversity Plus: LPS Assay (AID 2283079); details: primary human HUVEC with PBMC;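 further: total protein by sulforhodamine B absorbance as a cytotoxicity measure; measured one day after compound addition; fitted in both directions against DMSO so loss or gain of signal counts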
# In short: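 HUVEC + PBMC co-culture, LPS-stimulated; compound 24 h. 10% TCA fix, 0.1% SRB stain, A560. Bidirectional fit vs DMSO.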
# [9] = read-out: Interleukin-1 alpha (IL1a), IL1A (gene 3552); experiment: BSK_LPS_IL1a: BioMAP Diversity Plus: LPS Assay for Interleukin-1 alpha (IL1a) Biomarker Activity (AID 2283080); details: primary human HUVEC with PBMC; actives raise or lower the signal
# In short: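 HUVEC/PBMC co-culture, LPS system; 24 h after dosing; IL-1a by ELISA; gain or loss of signal fitted bidirectionally vs DMSO baseline.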
# [10] = BSK_LPS_PGE2: BioMAP Diversity Plus: LPS Assay for Prostaglandin E2 (PGE2) Biomarker Activity (AID 2283082); details: primary human HUVEC with PBMC; actives raise or lower the signal
# In short: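 PGE2 release measured by ELISA in an LPS-activated co-culture of human umbilical vein endothelial cells and peripheral blood mononuclear cells, read at 24 h post-dosing. DMSO served as baseline for bidirectional curve fitting.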
# [11] = read-out: Macrophage colony-stimulating factor (MCSF), CSF1 (gene 1435); experiment: BSK_LPS_MCSF: BioMAP Diversity Plus: LPS Assay for Macrophage colony-stimulating factor (MCSF) Biomarker Activity (AID 2283083); details: primary human HUVEC with PBMC; actives raise or lower the signal
# In short: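 HUVEC + PBMC co-culture (human primary), 24 h post-dose; M-CSF by ELISA; gain/loss of signal fitted bidirectionally vs DMSO baseline.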
# [12] = read-out: Tissue Factor, F3 (gene 2152); experiment: BSK_LPS_TissueFactor: BioMAP Diversity Plus: LPS Assay for Tissue Factor Biomarker Activity (AID 2283084); details: primary human HUVEC with PBMC; actives raise or lower the signal
# In short: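 HUVEC/PBMC co-culture, LPS-activated; CD142 ELISA read 24 h post-dose; bidirectional curve fit vs DMSO negative control.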
# [13] = read-out: Tumor necrosis factor (Homo sapiens) (UniProt P01375); experiment: BSK_LPS_TNFa: BioMAP Diversity Plus: LPS Assay for Tumour Necrosis Factor alpha (TNFa) Biomarker Activity (AID 2283085); details: primary human HUVEC with PBMC; actives raise or lower the signal;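 on AC50: TNFa protein level quantified by ELISA in the co-culture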
# In short: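 TNFa was quantified by ELISA in LPS-activated co-cultures of human endothelial cells and PBMC, 24 h post-dosing. Both increases and decreases versus DMSO were fitted.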
# [14] = read-out: Vascular cell adhesion molecule 1 (VCAM1), VCAM1 (gene 7412); experiment: BSK_LPS_VCAM1: BioMAP Diversity Plus: LPS Assay for Vascular cell adhesion molecule 1 (VCAM1) Biomarker Activity (AID 2283086); details: primary human HUVEC with PBMC; actives raise or lower the signal
# In short: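 VCAM-1 quantified by ELISA in an LPS-activated co-culture of human endothelial cells and peripheral blood mononuclear cells, read 24 h post-treatment. Fitted in both directions versus DMSO; parallel SRB staining flags overt cytotoxicity.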
# CD38, CD38 (gene 952) = experiment: BSK_SAg_CD38: BioMAP Diversity Plus: SAg Assay for CD38 Biomarker Activity (AID 2283087); details: primary human HUVEC with PBMC; actives raise or lower the signal
# In short: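 CD38 quantified by ELISA (fluorescence) in a superantigen-activated endothelial cell–PBMC co-culture at 24 h post-dose. Activity fitted in both directions relative to DMSO; parallel SRB and Alamar Blue cytotoxicity read-outs.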
# CD40, CD40 (gene 958) [15] = experiment: BSK_SAg_CD40: BioMAP Diversity Plus: SAg Assay for CD40 Biomarker Activity (AID 2283088); details: primary human HUVEC with PBMC; actives raise or lower the signal
# In short: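 HUVEC/PBMC co-culture, 24 h post-dose; CD40 by ELISA, fluorescence intensity; bidirectional fit vs DMSO negative control.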
# [16] = read-out: Monocyte Chemoattractant Protein-1 (MCP1), CCL2 (gene 6347); experiment: BSK_SAg_MCP1: BioMAP Diversity Plus: SAg Assay for Monocyte Chemoattractant Protein-1 (MCP1) Biomarker Activity (AID 2283090); details: primary human HUVEC with PBMC; actives raise or lower the signal
# In short: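 Values derive from bidirectional fitting of ELISA-measured MCP1 against DMSO controls. Readings were taken 24 h after dosing human vascular endothelial cells co-cultured with peripheral blood mononuclear cells under superantigen stimulation.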
# [17] = read-out: E-selectin (Homo sapiens) (UniProt P16581); experiment: BSK_SAg_Eselectin: BioMAP Diversity Plus: SAg Assay for Eselectin Biomarker Activity (AID 2283091); details: primary human HUVEC with PBMC; actives raise or lower the signal
# In short: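 E-selectin ELISA readout at 24 h post-dosing in human umbilical vein endothelial cell/PBMC co-culture; gain or loss of signal fitted relative to DMSO baseline.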
# [18] = read-out: Monocyte Chemoattractant Protein-1 (MCP1), CCL2 (gene 6347); experiment: BSK_LPS_MCP1: BioMAP Diversity Plus: LPS Assay for Monocyte Chemoattractant Protein-1 (MCP1) Biomarker Activity (AID 2283081); details: primary human HUVEC with PBMC; actives raise or lower the signal
# In short: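 ELISA read-out of MCP-1 after 24 h chemical dosing of a human umbilical vein endothelial cell/peripheral blood mononuclear cell co-culture stimulated with LPS. Gain or loss of signal fitted relative to DMSO controls.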
# CD69, CD69 (gene 969) = experiment: BSK_SAg_CD69: BioMAP Diversity Plus: SAg Assay for CD69 Biomarker Activity (AID 2283089); details: primary human HUVEC with PBMC; actives raise or lower the signal;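 on AC50: cell surface CD69 protein quantified by ELISA with fluorescence detection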
# In short: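 Values derive from bidirectional fitting relative to DMSO vehicle. Cells: umbilical vein endothelium plus peripheral blood mononuclear cells, treated 24 h before fluorescent ELISA for CD69.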
# Sequence of Tumor necrosis factor (Homo sapiens) (P01375 whole entry, looked up): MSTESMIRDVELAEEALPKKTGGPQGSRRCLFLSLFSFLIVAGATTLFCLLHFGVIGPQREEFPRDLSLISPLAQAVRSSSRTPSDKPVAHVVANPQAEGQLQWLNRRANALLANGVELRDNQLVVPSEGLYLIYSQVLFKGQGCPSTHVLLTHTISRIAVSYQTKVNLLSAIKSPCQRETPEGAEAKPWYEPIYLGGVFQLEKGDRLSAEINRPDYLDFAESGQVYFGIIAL
# Sequence of E-selectin (Homo sapiens) (P16581 whole entry, looked up): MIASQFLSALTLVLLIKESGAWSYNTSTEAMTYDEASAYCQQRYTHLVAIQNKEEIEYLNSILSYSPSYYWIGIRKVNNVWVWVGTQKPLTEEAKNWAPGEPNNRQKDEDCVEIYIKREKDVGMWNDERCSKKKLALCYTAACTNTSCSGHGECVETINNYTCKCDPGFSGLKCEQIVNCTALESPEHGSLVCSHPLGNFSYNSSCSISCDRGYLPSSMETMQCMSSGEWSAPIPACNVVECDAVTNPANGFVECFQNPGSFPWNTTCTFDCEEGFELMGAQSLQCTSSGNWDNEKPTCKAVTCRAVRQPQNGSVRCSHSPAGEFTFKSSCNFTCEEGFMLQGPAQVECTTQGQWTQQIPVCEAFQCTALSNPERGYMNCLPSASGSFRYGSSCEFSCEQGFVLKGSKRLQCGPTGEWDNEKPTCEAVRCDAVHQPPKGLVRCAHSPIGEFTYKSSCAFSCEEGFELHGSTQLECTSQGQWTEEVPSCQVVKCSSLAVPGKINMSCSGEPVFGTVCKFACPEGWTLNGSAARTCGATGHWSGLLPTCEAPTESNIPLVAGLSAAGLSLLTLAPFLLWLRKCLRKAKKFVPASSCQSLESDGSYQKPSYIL
smiles,measurement,setting,value
Nc1nc(N)c2nc(CNc3ccc(C(=O)N[C@@H](CCC(=O)O)C(=O)O)cc3)cnc2n1,outcome,[1],inactive
same,outcome,[2],inactive
same,outcome,[3],inactive
same,outcome,[4],inactive
same,outcome,"CD40, CD40 (gene 958) [5]",inactive
same,outcome,[6],inactive
same,outcome,[7],inactive
same,outcome,[8],inactive
same,outcome,[9],inactive
same,outcome,[10],inactive
same,outcome,[11],inactive
same,outcome,[12],inactive
same,outcome,[13],inactive
same,outcome,[14],inactive
same,outcome,"CD38, CD38 (gene 952)",inactive
same,outcome,"CD40, CD40 (gene 958) [15]",inactive
same,outcome,[16],inactive
same,outcome,[17],inactive
CCNc1cccc(C)c1,outcome,[1],inactive
same,outcome,[2],inactive
same,outcome,[3],inactive
same,outcome,[4],inactive
same,outcome,"CD40, CD40 (gene 958) [5]",inactive
same,outcome,[6],inactive
same,outcome,[7],inactive
same,outcome,[8],inactive
same,outcome,[9],inactive
same,outcome,[18],inactive
same,outcome,[11],inactive
same,outcome,[12],inactive
same,outcome,[13],inactive
same,outcome,[14],inactive
same,outcome,"CD38, CD38 (gene 952)",inactive
same,outcome,"CD40, CD40 (gene 958) [15]",inactive
same,outcome,"CD69, CD69 (gene 969)",inactive
same,outcome,[16],inactive
same,outcome,[17],inactive
Cc1cccc(Nc2cc(Cl)nc(SCC(=O)O)n2)c1C,outcome,[1],inactive
same,outcome,[2],inactive
same,outcome,[3],inactive
same,outcome,[4],inactive
same,outcome,"CD40, CD40 (gene 958) [5]",inactive
same,outcome,[6],inactive
same,outcome,[7],inactive
same,outcome,[8],inactive
same,outcome,[9],inactive
same,outcome,[18],inactive
same,outcome,[11],inactive
same,outcome,[12],inactive
same,outcome,[13],inactive
same,outcome,[14],inactive
same,outcome,"CD38, CD38 (gene 952)",inactive
same,outcome,"CD40, CD40 (gene 958) [15]",inactive
same,outcome,[16],inactive
same,outcome,[17],inactive
COc1ccc(S(=O)(=O)N2C(=O)[C@@](c3ccccc3OC)(N3C[C@H](O)C[C@H]3C(=O)N(C)C)c3cc(Cl)ccc32)c(OC)c1,outcome,[1],inactive
same,outcome,[2],inactive
same,outcome,[3],inactive
same,outcome,[4],inactive
same,AC50,"CD40, CD40 (gene 958) [5]",20 µM (active)
same,outcome,[6],inactive
same,AC50,[7],7.03 µM (active)
same,outcome,[8],inactive
same,outcome,[9],inactive
same,outcome,[18],inactive
same,AC50,[11],32 µM (active)
same,outcome,[12],inactive
same,AC50,[13],16.6 µM (active)
same,AC50,[14],27 µM (active)
same,outcome,"CD38, CD38 (gene 952)",inactive
same,AC50,"CD40, CD40 (gene 958) [15]",20 µM (active)
same,AC50,"CD69, CD69 (gene 969)",11.9 µM (active)
same,outcome,[16],inactive
same,AC50,[17],20 µM (active)
Cc1c(C(=O)O)c(O)cc2c1C(=O)c1c(O)c([C@@H]3O[C@H](CO)[C@@H](O)[C@H](O)[C@H]3O)c(O)c(O)c1C2=O,outcome,[1],inactive
same,outcome,[2],inactive
same,outcome,[3],inactive
same,outcome,[4],inactive
same,AC50,"CD40, CD40 (gene 958) [5]",0.782 µM (active)
same,outcome,[6],inactive
same,outcome,[7],inactive
same,outcome,[8],inactive
same,outcome,[9],inactive
same,outcome,[18],inactive
same,outcome,[10],inactive
same,outcome,[11],inactive
same,outcome,[12],inactive
same,outcome,[13],inactive
same,outcome,[14],inactive
same,outcome,"CD38, CD38 (gene 952)",inactive
same,outcome,[16],inactive
same,outcome,[17],inactive
COc1cc(S(=O)(=O)O)c(C)cc1N=Nc1c(O)ccc2cc(S(=O)(=O)O)ccc12,outcome,[1],inactive
same,outcome,[2],inactive
same,outcome,[3],inactive
same,outcome,[4],inactive
same,outcome,"CD40, CD40 (gene 958) [5]",inactive
same,outcome,[6],inactive
same,outcome,[7],inactive
same,outcome,[8],inactive
same,outcome,[9],inactive
same,outcome,[10],inactive
same,outcome,[11],inactive
same,outcome,[12],inactive
same,outcome,[13],inactive
same,outcome,[14],inactive
same,outcome,"CD38, CD38 (gene 952)",inactive
same,outcome,"CD40, CD40 (gene 958) [15]",inactive
same,outcome,"CD69, CD69 (gene 969)",inactive
same,outcome,[16],inactive
same,outcome,[17],inactive
COc1cc(C=O)ccc1O,outcome,[1],inactive
same,outcome,[2],inactive
same,outcome,[3],inactive
same,outcome,[4],inactive
same,outcome,"CD40, CD40 (gene 958) [5]",inactive
same,outcome,[6],inactive
same,outcome,[7],inactive
same,outcome,[8],inactive
same,outcome,[9],inactive
same,outcome,[18],inactive
same,outcome,[10],inactive
same,outcome,[11],inactive
same,outcome,[12],inactive
same,outcome,[13],inactive
same,outcome,[14],inactive
same,outcome,"CD38, CD38 (gene 952)",inactive
same,outcome,"CD69, CD69 (gene 969)",inactive
same,outcome,[16],inactive
same,outcome,[17],inactive
